# ERK AVP block: qHTS Assay for Inhibitors of the ERK Signaling Pathway using a Homogeneous Screening Assay | HEK293-V1b, vasopressin-stimulated pERK AlphaScreen | Potency, µM (top dose mostly 57.5 µM), for the others: top-dose activity, negative = inhibition, usual class: inhibitors | 0.99% of 72,000 active | AID 995, 2007; further: potency means the concentration at half of the fitted maximal effect; on the % scale 0 is the no-effect control and ±100 the full control effect; nearly all actives have a fitted effect of over 55% in size
#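 HEK293 cells stably expressing V1b receptor, preincubated 30 min at 37 °C with compound, then stimulated 5 min with 25 nM vasopressin. Phospho-ERK by AlphaScreen SureFire after 5 h RT; normalized to DMSO and vasopressin; AC50 by Hill fit.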
# BRCT inh green: qHTS Assay for Inhibitors of BRCT-Phosphoprotein Interaction (Green Fluorophore); Breast cancer type 1 susceptibility protein (Homo sapiens), P38398; BRCA1 BRCT-phosphopeptide binding, green fluorescence polarization; Potency, µM (series often up to 76.9 µM), inactives show at the highest dose activity change, negative = inhibition, actives largely listed as inhibitors; 0.05% of 75,000 active; AID 875, 2007;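 further: potency means the concentration at half of the fitted maximal effect; plate controls were peptide without protein for full effect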
# Target sequence (P38398 whole entry, looked up): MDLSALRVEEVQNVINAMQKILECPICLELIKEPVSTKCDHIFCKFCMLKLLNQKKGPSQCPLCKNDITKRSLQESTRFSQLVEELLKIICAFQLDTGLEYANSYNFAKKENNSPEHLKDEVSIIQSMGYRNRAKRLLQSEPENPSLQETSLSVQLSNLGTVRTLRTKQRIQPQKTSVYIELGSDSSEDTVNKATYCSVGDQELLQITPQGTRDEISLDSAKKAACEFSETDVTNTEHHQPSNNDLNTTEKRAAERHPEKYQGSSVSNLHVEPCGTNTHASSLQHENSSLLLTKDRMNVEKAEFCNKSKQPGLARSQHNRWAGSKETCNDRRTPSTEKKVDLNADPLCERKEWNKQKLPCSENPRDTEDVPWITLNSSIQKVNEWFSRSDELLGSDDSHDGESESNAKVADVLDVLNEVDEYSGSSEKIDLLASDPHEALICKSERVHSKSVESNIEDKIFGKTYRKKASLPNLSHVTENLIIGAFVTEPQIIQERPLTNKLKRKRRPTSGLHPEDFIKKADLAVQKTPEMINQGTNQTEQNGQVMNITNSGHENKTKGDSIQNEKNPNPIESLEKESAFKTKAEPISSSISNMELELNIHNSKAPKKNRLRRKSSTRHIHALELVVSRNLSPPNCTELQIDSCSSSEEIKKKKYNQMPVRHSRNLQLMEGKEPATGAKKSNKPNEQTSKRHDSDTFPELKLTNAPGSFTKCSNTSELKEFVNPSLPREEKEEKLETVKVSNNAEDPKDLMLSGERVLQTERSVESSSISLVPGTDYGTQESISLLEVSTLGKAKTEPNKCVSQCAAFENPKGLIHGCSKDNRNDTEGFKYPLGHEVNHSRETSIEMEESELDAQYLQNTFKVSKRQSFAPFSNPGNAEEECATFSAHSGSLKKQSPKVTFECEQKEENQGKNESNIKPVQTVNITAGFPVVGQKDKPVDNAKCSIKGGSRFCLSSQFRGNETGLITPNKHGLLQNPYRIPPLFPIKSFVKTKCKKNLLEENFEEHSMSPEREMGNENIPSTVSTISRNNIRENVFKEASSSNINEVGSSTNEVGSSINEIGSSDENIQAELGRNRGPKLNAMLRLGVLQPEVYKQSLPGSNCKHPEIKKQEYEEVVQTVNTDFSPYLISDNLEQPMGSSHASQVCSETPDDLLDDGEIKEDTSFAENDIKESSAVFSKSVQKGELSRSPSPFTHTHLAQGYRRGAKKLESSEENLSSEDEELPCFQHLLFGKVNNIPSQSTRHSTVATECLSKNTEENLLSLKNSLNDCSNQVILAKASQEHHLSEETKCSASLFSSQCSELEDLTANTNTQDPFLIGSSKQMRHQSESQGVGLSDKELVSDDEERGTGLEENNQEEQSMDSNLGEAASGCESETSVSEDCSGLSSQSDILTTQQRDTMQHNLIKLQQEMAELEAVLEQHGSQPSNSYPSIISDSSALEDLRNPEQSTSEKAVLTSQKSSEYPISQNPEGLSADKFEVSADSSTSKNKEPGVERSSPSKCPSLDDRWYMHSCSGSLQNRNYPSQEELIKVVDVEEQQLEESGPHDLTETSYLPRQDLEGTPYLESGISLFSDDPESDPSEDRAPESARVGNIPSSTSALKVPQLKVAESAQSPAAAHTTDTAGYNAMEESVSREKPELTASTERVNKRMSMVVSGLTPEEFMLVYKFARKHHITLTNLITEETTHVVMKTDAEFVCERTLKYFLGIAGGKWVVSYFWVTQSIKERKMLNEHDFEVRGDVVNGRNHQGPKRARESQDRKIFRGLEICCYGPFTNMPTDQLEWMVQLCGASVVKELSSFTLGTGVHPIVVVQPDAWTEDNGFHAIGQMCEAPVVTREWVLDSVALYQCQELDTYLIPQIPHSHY
#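 Compounds were incubated for 12 min at room temperature with a complex of 100 nM fluorescein-tagged pBACH1 decapeptide and 250 nM His-tagged BRCT protein. Buffer was phosphate pH 7.3 with EDTA, DTT and Tween 20. Disruption of binding lowers the polarization signal.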
# TsaE inh: qHTS Assay for Inhibitors of YjeE; purified YjeE enzyme, qHTS inhibition assay; Potency, µM; 0.05% of 71,000 active
#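 Fluorescence polarization of a BODIPY Texas Red–ADP probe (2 uM) bound to purified YjeE (10 uM) was read after 15 min room-temperature incubation with compounds. Loss of polarization marks inhibitors; ADP serves as titrated control.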
# DNA Pol III inh: qHTS Assay for Inhibitors of DNA Polymerase III Holoenzyme System; reconstituted DNA polymerase III holoenzyme replication, biochemical; Potency, µM (series often up to 57.1 µM), inactives show at the highest dose activity change, negative = inhibition; 0.25% of 71,000 active; further: potency means the concentration at half of the fitted maximal effect; on the % scale 0 is the no-effect control and ±100 the full control effect
#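 Reconstituted *E. coli* holoenzyme (0.35 nM Pol III, 1 nM beta, 154 nM SSB, 2 nM primase) was preincubated with compound for 15 min at RT. Synthesis on 1.4 nM ssM13Gori ran 35 min, then was stopped with PicoGreen/EDTA and read as dsDNA fluorescence.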
# BRCT PPI red: qHTS Assay for Inhibitors of BRCT-Phosphoprotein Interaction (Red Fluorophore); 0.03% of 75,000 active; BRCT-phosphopeptide binding, red fluorescence polarization; Breast cancer type 1 susceptibility protein (Homo sapiens), P38398; Potency, µM (titrated, usually from 76.9 µM), for the others: at the highest dose activity change, negative = inhibition, hits mostly inhibitors; AID 892, 2007; further: on the % scale 0 is the no-effect control and ±100 the full control effect
#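 Rhodamine-labelled pBACH1 10-mer (100 nM) bound to BRCT domain (100 nM) at pH 7.3; compounds incubated 12 min room temperature, polarization read. Free peptide defines full inhibition; unlabelled decapeptide titrated as control.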
# The depositor's hits bear a star; i = inactive; ? = inconclusive; . = not tested or not shown; ! = not active in a repeat; [ ] = dose if it differs, or a comment. Only some compounds are listed: those with a hit (about 1.2% of all), similar ones and a draw of the others. The call rests on the fitted dose curve; in most records, active means well fitted curve in the direction sought with a large enough effect; inconclusive means small, poorly fitted or top-dose-only effect, or another doubt; inactive means no such curve, though single readings can be large; an effect the other way counts as inactive or inconclusive.
SMILES,ERK AVP block,BRCT inh green,TsaE inh,DNA Pol III inh,BRCT PPI red
CCCn1c(NC(=O)C2CCN(S(=O)(=O)c3cccs3)CC2)nc2ccccc21,13µM*,1%,i,10%,1%
O=C(/C=C/c1ccc(O)cc1)c1ccccc1O,4µM*,0%[3.08 µM],.,.,4%
CCOc1ccc(-c2nc(CSCC(=O)N3CCN(c4cccc(OC)c4)CC3)c(C)o2)cc1,13µM*,0%,i,5%,-2%
CN1CCN(CCCN2c3ccccc3Sc3ccc(C(F)(F)F)cc32)CC1,25µM*!,-3%[15.4 µM],i,-18%[11.4 µM],1%[15.4 µM]
CCNc1ncc2nc(-c3cc(F)cc(F)c3)c(=O)n(Cc3ccc(F)cc3)c2n1,-1%,8%,i,-10%,-2%
Cc1cc(N2CCN(C(=O)c3ccco3)CC2)n2nc(-c3cccc(Cl)c3)cc2n1,25µM*,0%,i,-6%,-2%
c1cncc(-c2nc(N3CCCCCC3)c3ccccc3n2)c1,20µM*,6%,i,-7%,-3%
CCN(CC)CCCCn1c(-c2ccccc2)nc2c(NCCOC)nc(C)nc21,11%,-1%,i,-5%,0%
O=C(O)CCSc1nc2ccccc2s1,-10%,0%,i,-4%,-1%
NC1(C(=O)NC2(C(=O)O)CCCC2)CCCC1,-3%[11.5 µM],0%[15.4 µM],i,-1%[11.4 µM],-1%[15.4 µM]
COc1ccc(Nc2nc(OC)nc(N3CCN(c4ccc(OC)cc4)CC3)n2)cc1,?,-4%,i,0%,-1%
COc1ccc(C(=O)N2CCN(c3ccc(C)c(C)c3)CC2)cc1OC,.,0%,i,-4%,-2%
Cc1cc(N)c2ccccc2[n+]1CCCCCCCCCC[n+]1c(C)cc(N)c2ccccc21,-2%,-3%[3.08 µM],?,16µM*!,-1%
CCOC(=O)c1ccc(N)cc1,-3%,-2%[3.08 µM],i,-11%[25.6 µM],1%
CN(C)c1ncc2nc(-c3cccc(C#N)c3)c(=O)n(C)c2n1,-2%,-1%,i,-12%,0%
COc1ccc(CCNC(=O)c2ccc3nc(-c4ccco4)c(-c4ccco4)nc3c2)cc1OC,20µM*,-2%,i,1%,-1%
CSc1ncnc2c1ncn2CC(=O)[C@H]1CC[C@H]2[C@H]3CCC4=CC(=O)CC[C@@]4(C)[C@@H]3CC[C@@]12C,4µM*,-1%[15.4 µM],i,5%[11.4 µM],0%[15.4 µM]
CCOC(=O)CCCCC1=CC2=CC(=O)C(C)(O)C(=O)C2=CO1 (stereo unspecified),2%[11.5 µM],0%[15.4 µM],.,.,0%[15.4 µM]
N#C/C(=C\c1ccc(O)c(O)c1)C(=O)NCCc1ccccc1,?,-1%,i,-2%,-1%
N#Cc1ccc2c(c1)N(CCCN1CCC(O)CC1)c1ccccc1S2,35%,-1%[3.08 µM],.,.,0%
C/C=C\C[C@@H](C)[C@@H](O)[C@H]1C(=O)N[C@@H](CC)C(=O)N(C)CC(=O)N(C)[C@@H](CC(C)C)C(=O)N[C@@H](C(C)C)C(=O)N(C)[C@@H](CC(C)C)C(=O)N[C@@H](C)C(=O)N[C@H](C)C(=O)N(C)[C@@H](CC(C)C)C(=O)N(C)[C@@H](CC(C)C)C(=O)N(C)[C@@H](C(C)C)C(=O)N1C,-1%,-2%,i,-2%,-3%
Cc1ccccc1C(=O)N1CCN(c2ccc(NC(=O)c3ccco3)cc2Cl)CC1,32µM*,0%,i,-4%,-1%
N[C@@]1(C(=O)O)CCC[C@@H]1C(=O)O,-8%[11.5 µM],0%[15.4 µM],i,-9%[11.4 µM],1%[15.4 µM]
O=C(CSCc1nc2ccccc2[nH]1)N1CCN(c2ccc(F)cc2)CC1,-30%,-2%,i,-1%,0%
Oc1cccc(Nc2nc(NCC3CCCO3)c3ccccc3n2)c1 (stereo unspecified),16µM*,0%,i,-10%,0%
SMILES,ERK AVP block,BRCT inh green,TsaE inh,DNA Pol III inh,BRCT PPI red
O=c1c(O)c(-c2ccc(O)c(O)c2)oc2c(OC[C@@H]3O[C@@H](O)[C@@H](O)[C@H](O)[C@H]3O)c(O)cc(O)c12,-22%,-1%,.,.,-5%
Cc1noc(C)c1C(=O)N1CCC2(CC1)CN(c1ncccn1)C2,2%,-3%,i,8%,0%
C=CC[C@@H]1C=C[C@@H](O/N=C(/C)CCC(=O)OC[C@@H]2O[C@H](c3ccccc3)C=C[C@@H]2Oc2ccc(OC)cc2)[C@@H](CO)O1,16%[11.5 µM],9%[15.4 µM],.,.,1%[15.4 µM]
COc1ccc(OC[C@@H](CO)OC)cc1,18%[11.5 µM],0%[15.4 µM],.,.,0%[15.4 µM]
O=C1C=CC2=C3c4cc(O)c(O)cc4C[C@@]3(O)COC2=C1O,.,.,?,0.02µM*,.
Nc1ccn([C@@H]2O[C@H](CO)[C@@H](O)[C@@H]2O)c(=O)n1,.,1%,.,.,-3%
O=C1c2ccccc2-c2n[nH]c3cccc1c23,10µM*,-2%,i,-14%,-4%
O=c1[nH]c2ccccc2n1CCCSCCCn1c(=O)[nH]c2ccccc21,32µM*,1%,i,-6%,0%
CCCC[C@@H]1C[C@H]1C(NC(=O)c1ccccc1)c1ccc(-c2ccccc2)cc1 (stereo partly specified),22%,-2%,i,-3%,-1%
Cc1ccc(NC(=O)c2cc(-c3cccc(O)c3)on2)cc1C,32µM*,-2%,i,4%,-1%
O=c1oc2c(O)c(O)cc3c(=O)oc4c(O)c(O)cc1c4c23,20µM*!,-10%,i,0.005µM*,-5%
Cc1cc(N)c2cc(OCCOc3ccc4nc(C)cc(N)c4c3)ccc2n1,-8%[11.5 µM],-2%[15.4 µM],.,.,1%[15.4 µM]
COc1ccc2c(c1)c(=O)oc1cc(OCC(=O)NC3CC3)ccc12,-16%,-2%,i,16µM*,-1%
NC(=S)NNC(N)=S,4%,-2%,i,3%,2%
COc1ccc2ccccc2c1C(O)c1nccn1C (stereo unspecified),?,13µM*,i,48%,?
O=C(C1CCN(S(=O)(=O)c2cccc3cccnc23)CC1)N1CC=C(c2ccccc2)CC1,25µM*,1%,i,3%,-1%
CCOC(=O)C1CCN(CC(=O)Nc2c(C(=O)OC)[nH]c3ccc(Cl)cc23)CC1,25µM*,-2%,i,-5%,0%
CO[C@@H]1COC(=O)C/C=C\[C@@H](C)COC(=O)[C@H](COCc2ccccc2)NC(=O)C/C=C\[C@H]1C,8%[11.5 µM],-1%[15.4 µM],.,.,-3%[15.4 µM]
Nc1cc2c(nc3c4ccccc4c(N)cc3[n+]2-c2cccc3ccccc23)c2ccccc12 (tested in a mixture with another compound),?,-1%[15.4 µM],?,-4%[11.4 µM],2%[15.4 µM]
COC1(C#CC2C=CC(OC(C)=O)C(COC(C)=O)O2)CCCCC1 (stereo unspecified),16%[11.5 µM],-1%[15.4 µM],.,.,-2%[15.4 µM]
